About 8,800 targets were measured; listed, in parts, are those with a hit and a random draw of the rest. About 0.5% of all pairs of compound and target were hits. A number with no mark means an inactive call.
Tests used:
Test in all cases: log2 fold change, soluble protein after heating vs DMSO (PISA); higher = thermal stabilisation; K562 lysate, 10 uM; active = over 0.2 and 3.5 SD of the protein, either way, in both replicates (recomputed)
vemurafenib = compound: CCCS(=O)(=O)Nc1ccc(F)c(C(=O)c2c[nH]c3ncc(-c4ccc(Cl)cc4)cc23)c1F [vemurafenib]
Summary of the method: (§1)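 To prepare the extract, K562 pellets were dounce-homogenised in PBS pH 7.4 with 1 mM MgCl2, giving crude material at 1 mg/mL protein. This was treated with 10 μM compound for 30 min, then heated in aliquots for 3 min over 48°C-58°C before pooling and addition of NP-40 to 0.5% at 4°C. Centrifugation at 21,000xg for 90 min left soluble protein in the supernatant, which TMTpro 16plex LC-MS/MS quantified with equalised channel sums. Results are log-two fold changes in thermal stability compared with solvent controls, from duplicates.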

[1] = compound: CCCS(=O)(=O)Nc1ccc(F)c(C(=O)c2c[nH]c3ncc(Cl)cc23)c1F
Summary of the method: as §1

barasertib = compound: CCN(CCCOc1ccc2c(Nc3cc(CC(=O)Nc4cccc(F)c4)[nH]n3)ncnc2c1)CCOP(=O)(O)O [barasertib]
Summary of the method: as §1

[2] = compound: CC[C@@H]1C(=O)N(C)c2cnc(Nc3ccc(C(=O)NC4CCN(C)CC4)cc3OC)nc2N1C1CCCC1
Summary of the method: as §1

volasertib = compound: CC[C@@H]1C(=O)N(C)c2cnc(Nc3ccc(C(=O)N[C@H]4CC[C@H](N5CCN(CC6CC6)CC5)CC4)cc3OC)nc2N1C(C)C [volasertib]
Summary of the method: as §1

[3] = compound: CCn1c(C(=O)N(C2CC2)C2CC2)cc2c3c(ncn3C)c(Nc3cc(C)n(C)n3)nc21
Summary of the method: as §1

[4] = compound: CCn1cc(-c2ccnc3[nH]c(-c4cccc(CN(C)C)c4)cc23)c(-c2ccc(NC(=O)N(C)C)cc2)n1
Summary of the method: as §1

[5] = compound: CN1CCC(CNc2ccc3ncc(-c4cccc(OC(F)(F)F)c4)n3n2)CC1
Summary of the method: as §1

saracatinib = compound: CN1CCN(CCOc2cc(OC3CCOCC3)c3c(Nc4c(Cl)ccc5c4OCO5)ncnc3c2)CC1 [saracatinib]
Summary of the method: as §1

sotrastaurin = compound: CN1CCN(c2nc(C3=C(c4c[nH]c5ccccc45)C(=O)NC3=O)c3ccccc3n2)CC1 [sotrastaurin]
Summary of the method: as §1

alvocidib = compound: CN1CC[C@H](c2c(O)cc(O)c3c(=O)cc(-c4ccccc4Cl)oc23)[C@H](O)C1 [alvocidib]
Summary of the method: as §1

Tubastatin A = compound: CN1CCc2c(c3ccccc3n2Cc2ccc(C(=O)NO)cc2)C1 [Tubastatin A]
Summary of the method: as §1

[6] = compound: CNC(=O)C1=CC=CC=C1NC2=NC(=NC=C2Cl)NC3=C(C=C(C=C3)N4CCOCC4)OC
Summary of the method: as §1

defactinib = compound: CNC(=O)c1ccc(Nc2ncc(C(F)(F)F)c(NCc3nccnc3N(C)S(C)(=O)=O)n2)cc1 [defactinib]
Summary of the method: as §1

[7] = compound: CNc1nc(-c2ccc3c(N)n[nH]c3c2)cc(N2C[C@@H](C(=O)NC3CCCCC3)CC[C@H]2C)n1
Summary of the method: as §1

encorafenib = compound: COC(=O)N[C@@H](C)CNc1nccc(-c2cn(C(C)C)nc2-c2cc(Cl)cc(NS(C)(=O)=O)c2F)n1 [encorafenib]
Summary of the method: as §1

[8] = compound: COC(=O)[C@H](CCSC)NC(=O)C1=C(C=C(C=C1)NC[C@H](CS)N)C2=CC=CC=C2
Summary of the method: as §1

alisertib = compound: COc1cc(Nc2ncc3c(n2)-c2ccc(Cl)cc2C(c2c(F)cccc2OC)=NC3)ccc1C(=O)O [alisertib]
Summary of the method: as §1

[9] = compound: COc1cc2nc(-c3cc(F)ccc3O)nc(N[C@@H]3CNC[C@H]3C(C)(C)O)c2cc1OC
Summary of the method: as §1

gefitinib = compound: COc1cc2ncnc(Nc3ccc(F)c(Cl)c3)c2cc1OCCCN1CCOCC1 [gefitinib]
Summary of the method: as §1

Sequence of UniProt P28482 (P28482 whole entry, looked up): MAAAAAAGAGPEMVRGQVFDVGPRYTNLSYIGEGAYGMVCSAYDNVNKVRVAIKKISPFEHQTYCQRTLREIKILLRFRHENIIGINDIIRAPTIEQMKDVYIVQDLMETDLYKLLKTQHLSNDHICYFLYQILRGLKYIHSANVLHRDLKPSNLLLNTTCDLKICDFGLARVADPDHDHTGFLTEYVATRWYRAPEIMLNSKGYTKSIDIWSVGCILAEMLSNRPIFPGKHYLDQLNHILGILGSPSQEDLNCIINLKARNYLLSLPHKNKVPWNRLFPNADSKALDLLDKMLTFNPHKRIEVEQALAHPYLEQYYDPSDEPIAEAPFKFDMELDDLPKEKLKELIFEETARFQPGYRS
Sequence of UniProt P27448 (P27448 whole entry, looked up): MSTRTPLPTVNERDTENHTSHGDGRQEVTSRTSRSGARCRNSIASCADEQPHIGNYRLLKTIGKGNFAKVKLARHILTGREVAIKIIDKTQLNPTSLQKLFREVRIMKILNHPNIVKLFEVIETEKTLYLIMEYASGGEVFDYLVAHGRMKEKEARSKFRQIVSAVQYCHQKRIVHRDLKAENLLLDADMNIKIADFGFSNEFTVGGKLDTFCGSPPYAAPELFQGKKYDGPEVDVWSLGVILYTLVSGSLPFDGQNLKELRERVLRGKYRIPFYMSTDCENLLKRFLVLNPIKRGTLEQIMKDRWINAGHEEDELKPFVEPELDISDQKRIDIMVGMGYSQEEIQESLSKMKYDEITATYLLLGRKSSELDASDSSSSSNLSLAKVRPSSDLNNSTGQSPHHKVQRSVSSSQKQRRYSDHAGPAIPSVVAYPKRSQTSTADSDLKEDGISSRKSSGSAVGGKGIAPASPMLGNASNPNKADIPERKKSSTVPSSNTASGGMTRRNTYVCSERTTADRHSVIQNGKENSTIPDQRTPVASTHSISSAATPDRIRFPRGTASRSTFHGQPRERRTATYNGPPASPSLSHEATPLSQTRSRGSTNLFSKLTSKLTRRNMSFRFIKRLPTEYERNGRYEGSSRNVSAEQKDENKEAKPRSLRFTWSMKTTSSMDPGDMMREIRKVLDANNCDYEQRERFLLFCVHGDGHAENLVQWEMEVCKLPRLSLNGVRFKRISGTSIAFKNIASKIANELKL
Sequence of UniProt Q9BW19 (Q9BW19 whole entry, looked up): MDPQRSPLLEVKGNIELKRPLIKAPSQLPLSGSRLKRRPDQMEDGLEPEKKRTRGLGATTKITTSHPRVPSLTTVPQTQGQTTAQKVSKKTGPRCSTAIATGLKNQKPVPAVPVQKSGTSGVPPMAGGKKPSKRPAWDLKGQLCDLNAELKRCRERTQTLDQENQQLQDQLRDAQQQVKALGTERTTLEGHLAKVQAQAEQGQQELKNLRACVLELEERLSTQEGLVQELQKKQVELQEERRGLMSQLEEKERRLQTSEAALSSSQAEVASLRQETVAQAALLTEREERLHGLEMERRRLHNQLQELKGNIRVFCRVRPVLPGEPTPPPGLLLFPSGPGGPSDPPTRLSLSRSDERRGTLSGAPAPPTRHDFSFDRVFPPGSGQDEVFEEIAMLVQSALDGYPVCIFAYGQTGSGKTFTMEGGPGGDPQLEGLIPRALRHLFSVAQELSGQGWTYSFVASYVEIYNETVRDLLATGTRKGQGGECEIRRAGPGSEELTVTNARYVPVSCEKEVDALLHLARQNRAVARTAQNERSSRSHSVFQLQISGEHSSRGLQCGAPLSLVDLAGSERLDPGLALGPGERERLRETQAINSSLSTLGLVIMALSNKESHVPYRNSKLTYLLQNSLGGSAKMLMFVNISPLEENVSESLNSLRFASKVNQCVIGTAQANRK
Sequence of UniProt O15021 (O15021 whole entry, looked up): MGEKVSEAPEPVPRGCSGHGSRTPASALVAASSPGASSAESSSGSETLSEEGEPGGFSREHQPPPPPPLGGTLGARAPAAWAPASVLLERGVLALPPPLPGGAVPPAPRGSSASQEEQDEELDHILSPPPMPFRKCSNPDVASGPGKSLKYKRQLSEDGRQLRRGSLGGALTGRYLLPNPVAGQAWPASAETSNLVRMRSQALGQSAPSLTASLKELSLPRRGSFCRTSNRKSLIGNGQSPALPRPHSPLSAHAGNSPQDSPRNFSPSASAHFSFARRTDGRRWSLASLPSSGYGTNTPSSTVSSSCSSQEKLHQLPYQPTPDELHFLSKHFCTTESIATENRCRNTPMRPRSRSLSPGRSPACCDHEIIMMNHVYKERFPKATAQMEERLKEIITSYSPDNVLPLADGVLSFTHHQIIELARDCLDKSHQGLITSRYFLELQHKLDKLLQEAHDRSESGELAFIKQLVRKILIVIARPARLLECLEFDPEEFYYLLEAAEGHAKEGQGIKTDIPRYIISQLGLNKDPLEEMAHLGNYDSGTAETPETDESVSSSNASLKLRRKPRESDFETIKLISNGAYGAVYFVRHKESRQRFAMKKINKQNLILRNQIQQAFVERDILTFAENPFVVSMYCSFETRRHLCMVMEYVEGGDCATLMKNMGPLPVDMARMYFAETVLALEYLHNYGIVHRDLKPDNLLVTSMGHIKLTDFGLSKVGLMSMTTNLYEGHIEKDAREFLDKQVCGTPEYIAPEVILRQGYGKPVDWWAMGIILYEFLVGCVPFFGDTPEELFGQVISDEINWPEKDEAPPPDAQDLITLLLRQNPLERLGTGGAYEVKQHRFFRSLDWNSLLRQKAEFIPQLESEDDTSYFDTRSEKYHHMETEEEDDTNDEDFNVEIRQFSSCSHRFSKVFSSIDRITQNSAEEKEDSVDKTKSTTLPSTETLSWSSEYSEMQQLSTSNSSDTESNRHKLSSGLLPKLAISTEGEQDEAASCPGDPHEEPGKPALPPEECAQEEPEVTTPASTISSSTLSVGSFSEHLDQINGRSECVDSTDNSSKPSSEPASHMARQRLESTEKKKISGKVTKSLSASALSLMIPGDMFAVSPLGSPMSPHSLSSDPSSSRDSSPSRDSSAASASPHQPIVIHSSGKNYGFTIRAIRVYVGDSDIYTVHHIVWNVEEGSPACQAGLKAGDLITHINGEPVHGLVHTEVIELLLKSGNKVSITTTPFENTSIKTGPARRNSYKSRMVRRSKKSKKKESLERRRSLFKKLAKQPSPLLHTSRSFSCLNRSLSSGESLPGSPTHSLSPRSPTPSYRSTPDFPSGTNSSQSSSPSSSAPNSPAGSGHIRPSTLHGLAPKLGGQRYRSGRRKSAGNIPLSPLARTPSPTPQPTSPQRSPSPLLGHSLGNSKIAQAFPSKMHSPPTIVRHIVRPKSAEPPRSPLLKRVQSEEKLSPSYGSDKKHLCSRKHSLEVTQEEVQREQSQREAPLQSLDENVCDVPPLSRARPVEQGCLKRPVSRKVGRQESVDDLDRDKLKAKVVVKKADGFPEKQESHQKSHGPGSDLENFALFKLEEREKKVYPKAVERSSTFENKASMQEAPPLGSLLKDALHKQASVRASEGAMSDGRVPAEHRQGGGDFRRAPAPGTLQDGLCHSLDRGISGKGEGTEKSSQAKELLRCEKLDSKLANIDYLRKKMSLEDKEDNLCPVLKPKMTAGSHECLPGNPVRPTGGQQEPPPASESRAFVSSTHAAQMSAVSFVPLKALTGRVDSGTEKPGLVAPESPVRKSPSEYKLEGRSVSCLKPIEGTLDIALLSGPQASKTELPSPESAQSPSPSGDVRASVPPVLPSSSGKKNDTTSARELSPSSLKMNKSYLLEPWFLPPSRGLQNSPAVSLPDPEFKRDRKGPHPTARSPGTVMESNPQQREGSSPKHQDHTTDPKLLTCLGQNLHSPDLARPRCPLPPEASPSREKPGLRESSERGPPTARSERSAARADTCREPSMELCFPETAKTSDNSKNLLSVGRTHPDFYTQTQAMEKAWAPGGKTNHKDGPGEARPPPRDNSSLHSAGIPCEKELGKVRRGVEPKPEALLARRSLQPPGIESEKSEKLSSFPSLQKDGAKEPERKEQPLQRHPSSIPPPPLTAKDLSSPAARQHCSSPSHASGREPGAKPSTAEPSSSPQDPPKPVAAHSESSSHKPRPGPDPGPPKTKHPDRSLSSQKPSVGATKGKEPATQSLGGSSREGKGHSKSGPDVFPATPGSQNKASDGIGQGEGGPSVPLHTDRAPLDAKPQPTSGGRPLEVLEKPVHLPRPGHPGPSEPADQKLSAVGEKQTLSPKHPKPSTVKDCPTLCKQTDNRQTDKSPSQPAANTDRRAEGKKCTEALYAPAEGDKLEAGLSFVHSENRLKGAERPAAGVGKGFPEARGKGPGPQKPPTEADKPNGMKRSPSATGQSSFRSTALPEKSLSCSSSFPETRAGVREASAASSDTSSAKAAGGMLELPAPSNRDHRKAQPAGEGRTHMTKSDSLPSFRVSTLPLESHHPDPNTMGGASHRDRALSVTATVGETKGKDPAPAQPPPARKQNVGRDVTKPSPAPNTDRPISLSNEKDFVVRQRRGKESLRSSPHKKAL
Sequence of UniProt O95777 (O95777 whole entry, looked up): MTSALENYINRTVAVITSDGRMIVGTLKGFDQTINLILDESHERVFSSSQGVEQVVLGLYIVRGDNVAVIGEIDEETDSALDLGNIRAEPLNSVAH
Sequence of UniProt Q13601 (Q13601 whole entry, looked up): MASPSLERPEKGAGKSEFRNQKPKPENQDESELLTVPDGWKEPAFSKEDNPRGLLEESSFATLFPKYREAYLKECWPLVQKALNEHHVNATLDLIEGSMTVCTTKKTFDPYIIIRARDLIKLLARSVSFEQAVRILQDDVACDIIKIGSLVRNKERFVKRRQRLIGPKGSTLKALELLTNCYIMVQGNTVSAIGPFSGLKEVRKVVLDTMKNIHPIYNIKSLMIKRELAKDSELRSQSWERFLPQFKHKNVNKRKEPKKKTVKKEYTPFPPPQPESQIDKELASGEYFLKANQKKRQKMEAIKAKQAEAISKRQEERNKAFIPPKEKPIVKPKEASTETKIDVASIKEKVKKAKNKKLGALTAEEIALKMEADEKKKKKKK
Sequence of UniProt Q9HD34 (Q9HD34 whole entry, looked up): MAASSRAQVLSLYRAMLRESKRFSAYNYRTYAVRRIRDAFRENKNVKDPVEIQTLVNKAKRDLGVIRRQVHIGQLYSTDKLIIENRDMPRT

Target | log2 fold change (vemurafenib) | log2 fold change [1] | log2 fold change (barasertib) | log2 fold change [2] | log2 fold change (volasertib) | log2 fold change [3] | log2 fold change [4] | log2 fold change [5] | log2 fold change (saracatinib) | log2 fold change (sotrastaurin) | log2 fold change (alvocidib) | log2 fold change (Tubastatin A) | log2 fold change [6] | log2 fold change (defactinib) | log2 fold change [7] | log2 fold change (encorafenib) | log2 fold change [8] | log2 fold change (alisertib) | log2 fold change [9] | log2 fold change (gefitinib)
KPNA4 (UniProt O00629) | -0.003 | 0.017 | -0.089 | 0.048 | 0.026 | -0.022 | -0.318 (active) | 0.103 | -0.032 | 0.03 | -0.098 | 0.007 | 0.014 | -0.002 | 0.008 | 0.02 | -0.059 | -0.007 | 0.002 | 0.013
LUZP1 (UniProt Q86V48) | 0.037 | 0.003 | 0.013 | 0.086 | -0.015 | 0.012 | 0.108 | 0.014 | -0.024 | -0.01 | -0.027 | -0.061 | 0.099 | -0.056 | 0.004 | 0.023 | -0.074 | -0.014 | 0.012 | 0.039
MAST4 (UniProt O15021) | -0.085 | -0.049 | 0.051 | -0.126 | -0.017 | 0.121 | -0.204 | 0.059 | -0.001 | -0.015 | 0.042 | -0.11 | 0.394 | 0.282 | -0.173 | -0.036 | 0.006 | -0.043 | 0.032 | -0.066
LYRM4 (UniProt Q9HD34) | 0.026 | 0.015 | -0.04 | -0.051 | 0.021 | 0.03 | 0.715 (active) | -0.035 | 0.007 | -0.05 | 0.013 | 0.068 | -0.042 | 0 | 0.036 | -0.008 | 0 | 0.007 | 0 | 0.008
LYSMD3 (UniProt Q7Z3D4) | 0.025 | -0.05 | -0.003 | 0.074 | 0.056 | -0.013 | -0.094 | 0.235 | 0.056 | 0.002 | -0.001 | 0.127 | -0.045 | -0.062 | 0.092 | 0.031 | -0.124 | 0.001 | 0.112 | 0.254
MMS19 isoform 8 (UniProt Q96T76) | 0.064 | 0.006 | 0.029 | -0.061 | -0.114 | 0.002 | -0.005 | -0.051 | 0 | 0.026 | 0.008 | -0.144 | 0 | -0.027 | 0.007 | 0.014 | 0.128 | 0.002 | 0.001 | -0.022
MAP2K3 isoform 3 (UniProt P46734) | 0.065 | -0.042 | 0.032 | -0.125 | 0.07 | -0.063 | 0.191 | 0.04 | 0.113 | -0.008 | 0.05 | -0.066 | 0.139 | 0.017 | -0.055 | -0.011 | 0.169 | 0 | -0.171 | -0.087
KRR1 (UniProt Q13601) | 0.057 | 0.01 | 0.026 | 0.065 | -0.015 | 0.023 | -0.006 | -0.026 | 0.003 | -0.021 | 0.028 | -0.033 | -0.054 | 0.01 | -0.005 | 0.092 | 0.023 | 0.032 | 0.046 | -0.014
MACO1 (UniProt Q8N5G2) | -0.114 | -0.003 | -0.063 | 0.296 (active) | -0.009 | 0.025 | 0.113 | -0.037 | 0.064 | -0.01 | -0.003 | -0.003 | -0.012 | 0.01 | 0.119 | -0.101 | -0.016 | -0.024 | -0.005 | 0.04
MARK3 (UniProt P27448) | -0.003 | 0.036 | -0.001 | 0.038 | 0.042 | 0.005 | -0.114 | -0.237 | -0.015 | -0.228 | -0.071 | -0.119 | -0.188 | -0.158 | 0.113 | 0.038 | 0.129 | 0.006 | 0.003 | -0.02
KIF2C (UniProt Q99661) | 0.01 | 0.004 | 0.008 | -0.058 | -0.023 | 0.016 | 0.006 | -0.015 | -0.015 | 0.02 | 0.011 | -0.18 | -0.006 | 0.018 | 0.002 | 0.004 | 0.096 | -0.006 | 0.001 | -0.014
LSM8 (UniProt O95777) | -0.054 | 0.018 | 0.355 | -0.019 | 0.027 | 0 | -0.058 | 0.052 | -0.005 | -0.017 | -0.012 | 0.018 | 0.007 | 0.048 | -0.028 | 0.032 | -0.076 | -0.026 | 0.005 | 0.046
KIFC1 (UniProt Q9BW19) | -0.008 | 0.037 | 0.002 | 0.006 | -0.084 | -0.031 | -0.045 | -0.031 | 0.021 | 0.071 | -0.022 | -0.15 | -0.013 | -0.003 | 0.024 | -0.03 | 0.14 | 0.011 | 0.008 | -0.01
MBD2 (UniProt Q9UBB5) | -0.014 | 0.016 | -0.009 | 0.059 | -0.021 | 0.073 | -0.005 | -0.007 | -0.036 | -0.089 | 0.026 | -0.06 | 0.001 | 0.022 | 0.083 | 0.013 | -0.061 | 0.031 | 0.024 | -0.016
LETM1 (UniProt O95202) | 0.029 | 0.005 | -0.015 | -0.012 | 0.01 | -0.015 | 0.08 | -0.287 (active) | -0.002 | -0.014 | -0.046 | -0.033 | 0.018 | -0.007 | -0.027 | -0.001 | -0.018 | -0.022 | -0.166 | -0.04
MAPK1 (UniProt P28482) | -0.022 | -0.072 | -0.015 | -0.013 | -0.009 | 0.004 | 0.004 | -0.023 | 0.002 | -0.007 | 0.051 | 0.061 | 0.242 (active) | 0.091 | -0.007 | -0.062 | 0.031 | -0.038 | 0.043 | 0.014

Reference: the supplement of paper PMC10849652
